The campaign covered roughly 65,000 compounds. About 2,100 (3.2%) showed an effect of 50% or more. The median lay at about -52%. Shown is part of a subset that was picked to be rich in strong results.
What follows are compounds tested on Plasmodium falciparum (assay: Screen against P. falciparum Asexual Blood Stage (ABS), at 5uM). Details: tested at 5 uM.
Assay type: functional, Dd2
`COCCCn1ccc(NC(=O)NCCCn2ccnc2)n1` showed an INHIBITION of -58.9%. Work on `Cc1nc(CO[C@@H]2CN(Cc3cnn(C)c3)[C@@H]3COC[C@@H]32)cs1` yielded an INHIBITION of -12.8%. For `Cc1nnc(SCCCNc2cc(C3CC3)ncn2)s1`, the INHIBITION was -39.6%. Compound `O=C(CNCCn1cccn1)NCC1(c2ccccc2)CCC1` has an INHIBITION of -77%. `Cc1ccc(CNCC2CCN(CCO)CC2)cc1` was tested, and the INHIBITION was 13%. `Cc1noc(-c2ccnc(Oc3ccc(CN4CCCC4)cc3F)c2)n1` showed an INHIBITION of -38.8%. `Fc1cccnc1Oc1cc(F)c(CN2CCCC2)c(Cl)c1` was tested, and the INHIBITION was -49.5%. For `Cc1ccnn1CCC(=O)N1CCC(c2cnccn2)CC1`, the INHIBITION was -164%. `Cc1ccc(CN(CCCN2CCOCC2)Cc2cnn(C)c2)o1` was tested, and the INHIBITION was -2.55%. `O=c1cc(N2CCCC2)cnn1CC(F)F` was tested, and the INHIBITION was -88.9%. Work on `CC(C)(C)C(=O)N1C[C@H](c2ccsc2)[C@H]2CN(Cc3cccs3)CC[C@H]21` yielded an INHIBITION of 29.8%. With `CC1CCCN(Cc2ccc(C(N)=O)cc2)C1` (stereo not drawn) the INHIBITION was -118%. In the case of `O=C(COc1ccc(F)cc1)N1CCO[C@H]2[C@@H](OCC3CC3)CC[C@@H]21`, the INHIBITION is reported as -24%. Work on `O=C(NCC1(O)CCOCC1)c1ccc(F)cc1` yielded an INHIBITION of -171%. `Cn1cccc1CN1CCc2ncnc(-c3cccnc3)c2CC1` was tested, and the INHIBITION was 0.898%. With `CC(C)c1nc(N2CCC(N3CCCCCC3)CC2)c2cnn(C)c2n1` the INHIBITION was 51.9%. With `CC(C)c1nc(C2CCCN2Cc2nnc(C3CCC3)o2)no1` (stereo not drawn) the INHIBITION was 53.5%. Work on `CC(C)(C)c1cc(NC(=O)CN2CCCC2Cn2cccn2)on1` (stereo not drawn) yielded an INHIBITION of -91.6%. With `c1c(CN2CCCC2)nc2n1CCN(C1CCOCC1)C2` the INHIBITION was -103%. `Cc1cnc(C(=O)N2Cc3cc(Cl)ccc3OC3(CCOCC3)C2)cn1` gave an INHIBITION of -30.5%. `O=C(Nc1ccncc1)NC1CCN(c2ccccc2OC(F)F)C1` (stereo not drawn) gave an INHIBITION of 64.4%. `c1nc2c(c(N3CCOCC3)n1)CCNCC2` showed an INHIBITION of -98%. For `CN1CCN(C(=O)c2occc2CN2C(=O)Cc3ccccc32)CC1`, the INHIBITION was 54.3%. Compound `CC(Cn1ccnc1)NC(=O)C1(c2ccc(F)cc2)CC1` (stereo not drawn) has an INHIBITION of -96.5%. For `CC(=O)Nc1nc2c(s1)C(C)(C)Nc1ccccc1S2`, the INHIBITION was -58.4%. In the case of `NC(=O)NC(=O)CCSCc1coc(-c2ccc(F)cc2)n1`, the INHIBITION is reported as -58.5%. Work on `CCOCc1nc2c(c(N(C)Cc3ccsc3)n1)CCNCC2` yielded an INHIBITION of 64.4%. `CO[C@@H]1CCN(Cc2ccoc2)[C@H]1Cc1ccccc1` was tested, and the INHIBITION was 61.4%. With `Cc1ccc([C@]2(O)CC[C@H]3CN(Cc4cccc(Cl)c4Cl)C[C@H]32)nc1` the INHIBITION was -9.78%. In the case of `O=C1CC[C@H]2[C@H](CCN2S(=O)(=O)C2CC2)N1CCN1CCCC1`, the INHIBITION is reported as -109%. `Cc1ccc(N2CC[C@H]3O[C@@H](C(=O)N4CCCO4)CC[C@H]32)nn1` was tested, and the INHIBITION was -24.1%. In the case of `Cc1ccccc1C(=O)N1C[C@@H]2C(CN(C)CCc3ccccn3)[C@@H]2C1` (stereo partly drawn), the INHIBITION is reported as -14.6%. Compound `CNc1cccc(C2CCCN(C(=O)c3cscn3)C2)n1` (stereo not drawn) has an INHIBITION of -9%. `CC1CCCN(CCNC(=O)c2ccn(-c3ccc(F)cc3)n2)C1` (stereo not drawn) was tested, and the INHIBITION was 50.2%. `O=C(CCC1CCCN(C(=O)CCc2ccc(F)c(F)c2)C1)NC1CC1` (stereo not drawn) was tested, and the INHIBITION was -157%. `CN(Cc1ccsc1)C(=O)c1cc2c([nH]c1=O)CCCC2=O` gave an INHIBITION of -198%. With `CN1[C@@H](C(=O)NCC2CC2)C[C@@H]2CN(Cc3ccoc3)C[C@@H]21` the INHIBITION was 30.4%. With `CN(C)CCN1C(=O)CCC12CCCN(C(=O)CC1CC1)CC2` (stereo not drawn) the INHIBITION was -26.4%. In the case of `Cc1cc(C2CCCN(CC(=O)N3CCCc4ccccc43)C2)n[nH]1` (stereo not drawn), the INHIBITION is reported as -8.74%. Compound `Cn1ccnc1CN(Cc1ccccn1)Cc1ccccc1Cl` has an INHIBITION of 79.4%. `CC(C)c1nnc(CN2CCCC(Cn3cncn3)C2)o1` (stereo not drawn) showed an INHIBITION of 53.1%. Compound `O=C(CC1C=CCC1)Nc1ncn(CC(=O)N2CCCCCC2)n1` (stereo not drawn) has an INHIBITION of 23.2%. `CN(CCC#N)C(=O)Cn1nnnc1C(C)(C)C` showed an INHIBITION of -112%. Compound `CCN1CCOC(CNCc2ccccc2OCC(=O)N(C)C)C1` (stereo not drawn) has an INHIBITION of -19.5%. `Cc1cccc(N2CCC3(CCN(Cc4ccccn4)CC3)CC2)n1` gave an INHIBITION of 63.8%. `COc1ccc(C(C)NCc2ccc(OC)c(OC)c2OC)cc1F` (stereo not drawn) showed an INHIBITION of 36%. `Cc1nc(N2CCC(C)CC2)ncc1-c1cc(O)nc(N2CCCC2)n1` showed an INHIBITION of -113%. `c1cnnc(N2CCCC2CNCCc2cccs2)c1` (stereo not drawn) gave an INHIBITION of 40%. With `COc1cccc(-c2ccnc(C3CCNCC3)c2)c1` the INHIBITION was -73.8%. In the case of `c1ccc(OCc2ccncc2)c(CNC2CCc3ncnn3C2)c1` (stereo not drawn), the INHIBITION is reported as -32.4%. With `Cc1nnsc1CN1C[C@H]2CC[C@@H](C1)N(Cc1ccccc1)C2` the INHIBITION was -69.4%. Work on `COc1ccccc1-c1ncc(CN2C[C@@H](N(C)C)[C@H](C(C)C)C2)s1` yielded an INHIBITION of 54.7%. Work on `CCc1[nH]c2c(CNc3cnccn3)cc(F)cc2c1C` yielded an INHIBITION of -64.1%.
